The values below come from ChEMBL document CHEMBL3433997, “St. Jude Leishmania screening dataset” (2016).

Format in all cases: functional
Assay [1] has as its target Solute carrier family 2, facilitated glucose transporter member 1 (Homo sapiens) (UniProt P11166). Briefly: ST_JUDE_LEISH: Cytotoxicity at 2uM final concentration against transgenic Leishmania Mexicana promastigotes LmGLUT1 that are glucose transport deficient and complemented with the human glucose transporter GLUT1. Activity is measured by DNA content using SYBR green in vitro.

For assay [2], the target named is Hexose transporter 1 (Plasmodium falciparum) (UniProt O97467). Briefly: ST_JUDE_LEISH: Cytotoxicity at 2uM final concentration against transgenic Leishmania Mexicana promastigotes LmPfHT that are glucose transport deficient and complemented with the Plasmodium falciparum hexose transporter. Activity is measured by DNA content using SYBR green in vitro.
The target in assay [3] is Glucose transporter (Leishmania mexicana) (UniProt O61059). Put plainly: ST_JUDE_LEISH: Cytotoxicity at 2uM final concentration against transgenic Leishmania Mexicana promastigotes LmGT2 that are glucose transport deficient and complemented with the L. Mexicana glucose transporter 2. Activity is measured by DNA content using SYBR green in vitro.

Solute carrier family 2, facilitated glucose transporter member 1 (Homo sapiens), sequence (P11166 whole entry): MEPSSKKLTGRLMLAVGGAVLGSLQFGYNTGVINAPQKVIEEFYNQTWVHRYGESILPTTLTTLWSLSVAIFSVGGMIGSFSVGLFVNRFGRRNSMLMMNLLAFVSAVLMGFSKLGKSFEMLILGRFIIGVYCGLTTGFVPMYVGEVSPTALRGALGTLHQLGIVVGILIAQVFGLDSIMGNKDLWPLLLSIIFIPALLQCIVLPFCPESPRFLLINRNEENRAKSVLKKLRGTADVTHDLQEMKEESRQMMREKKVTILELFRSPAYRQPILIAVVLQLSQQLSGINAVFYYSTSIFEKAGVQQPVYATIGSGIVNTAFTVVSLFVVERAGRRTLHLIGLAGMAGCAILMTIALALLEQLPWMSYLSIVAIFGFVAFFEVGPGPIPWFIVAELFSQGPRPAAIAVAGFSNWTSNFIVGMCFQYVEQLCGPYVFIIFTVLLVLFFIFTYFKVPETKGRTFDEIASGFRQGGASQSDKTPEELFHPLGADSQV

With `Cc1cccc(Cl)c1S(=O)(=O)Nc1cccc(CCN2CCC(N3CCCCC3)CC2)c1`, the inhibition in assay [1] is -0.03%; in assay [2], -0.24%; in assay [3], -2.34%.

On to `COc1ccc2nccc([C@@H](O)CN3CCC(NC(=O)C(=Cc4ccc(C#N)cc4)c4ccc(-c5ccccc5)cc4)CC3)c2c1`, for which the inhibition in assay [1] is 1.28%; in assay [2] it was 0.19%; in assay [3], -0.89%.

With `COc1ccc2ncc(F)c(CCN3CC[C@@H](CNCc4cc(C)c5c(c4)OCCO5)C3)c2n1`, the inhibition in assay [1] turned out to be 7.09%; in assay [2], 8.46%; in assay [3], 5.39%.

For the molecule `Clc1ccc(Nc2nc(NCc3ccccc3)nc(N/N=C/c3ccccn3)n2)cc1`, the inhibition came out at 83.7% in assay [1], 83.5% in assay [2] and 77.6% in assay [3].

Take `Cc1c[nH]c(-c2cccc(C(=O)NC3CCC(CCN4CCc5ccc(C#N)cc5CC4)CC3)c2)n1` (stereo unspecified): the inhibition in assay [1] was 2.16%; in assay [2], 1.04%; in assay [3] it was 1.55%.

As to `Fc1ccc2[nH]c(-c3ccc(-c4ccc(CN5CCC(CCN6CCCCC6)CC5)cc4)s3)nc2c1`, the results for the inhibition in assay [1], in assay [2] and in assay [3] were 5.18%, 3.85% and 4.98%, respectively.

Consider `CCCc1ccc(C2CCN(CCCCNC(=O)c3ccc(NC(=O)c4ccc(Cl)cc4)cc3)CC2)cc1`, for which the inhibition was 0.56% in assay [1], -1% in assay [2] and 0.1% in assay [3].

In the case of `COCCNCc1ccc(-c2cccc(CN(C(=O)NCCc3ccccc3)C3CCN(Cc4ccccc4)CC3)c2)cc1`, the inhibition in assay [1] was 1.13%; in assay [2], -0.26%; in assay [3] it was -1.5%.

Consider `CN1CC[C@@H](Oc2cc(C(=O)NCc3ccc(Cl)c(Cl)c3)ccc2C(F)(F)F)C1`, for which the inhibition is -0.85% in assay [1], -1.04% in assay [2] and 0.48% in assay [3].

Take `CCN(CC)CCN(CCN(CC)CC)c1ccc2c(c1)Sc1c(Cl)ccc(Cl)c1S2`: the inhibition in assay [1] is 1.42%; in assay [2], 6.29%; in assay [3], 3.91%.

Consider `Nc1nccc2ccc(-c3ccnc(NCc4cccnc4)n3)cc12`, for which the inhibition in assay [1] is 9.29%; in assay [2], 7.15%; in assay [3], 11.2%.

In the case of `c1ccc2c(c1)ncc1c3ccccc3[nH]c21`, the inhibition is 7.76% in assay [1], 7.76% in assay [2] and 4.67% in assay [3].

Turning to `CC(C)CNCc1ccc(-c2cccc(CN(CCN(C)C)C(=O)NCCc3ccccc3)c2)cc1`, the inhibition in assay [1] was -0.22%; in assay [2] it was 1.83%; in assay [3] it was 0.23%.

Turning to `Cc1ccc(F)cc1-c1cc(N2CCCN(C(=O)c3ccc(Br)o3)CC2)ncn1`, the inhibition in assay [1] is 0.81%; in assay [2], 0.93%; in assay [3], -0.08%.

For the molecule `CCCCC(CC)CN1C(=O)C(c2ccccc2)(c2ccccc2)N=C1N` (stereo unspecified), the inhibition in assay [1] was -0.17%; in assay [2] it was 0.02%; in assay [3], 2.42%.

For `Cc1cc(N[C@@H](Cc2ccccc2)C(=O)NCc2cccc(F)c2)nc(Nc2ccccc2)n1`, the inhibition came out at 6.85% in assay [1], 7.5% in assay [2] and 2.63% in assay [3].

Regarding `COc1ccc2nccc([C@@H](O)CN3CCC(NCc4cc5cc(Cl)ccc5[nH]4)CC3)c2c1`, the inhibition in assay [1] came to 12.5%; in assay [2], 28.1%; in assay [3] it was 2.75%.

With `CCn1c(Sc2ccc(C#N)c([N+](=O)[O-])c2)nnc1-c1ccc(OC)cc1`, the inhibition in assay [1] came out at 2.25%; in assay [2], 4.95%; in assay [3], 2.61%.

Consider `O=C(Nc1cccc(Cl)c1Cl)NC1CCN(Cc2cccc(O)c2)CC1`, for which the inhibition in assay [1] was 3.63%; in assay [2], 2.13%; in assay [3], 2.32%.

Take `CC1c2cccc(O)c2CCN1CCc1ccc(Cl)c(Cl)c1` (stereo unspecified): the inhibition in assay [1] worked out at 12.5%; in assay [2], 7.34%; in assay [3], 5.5%.

Consider `COc1cc(F)c2ncc(Cl)c(C(O)CN3CCC(NC(=O)c4ccc5c(n4)NC(=O)CO5)CC3)c2c1` (stereo unspecified), for which the inhibition was 1.02% in assay [1], 0.57% in assay [2] and -1.35% in assay [3].

With `CCCCc1cc(NCc2ccncc2)nc(Nc2ccc(OC)cc2)n1`, the inhibition was found to be 12.9% in assay [1], 5.76% in assay [2] and 3.3% in assay [3].

Regarding `Cc1cc(N)c2cc(NC(=O)/C=C/c3ccccc3Cl)ccc2n1`, the inhibition in assay [1] was -4.75%; in assay [2] it was 0.57%; in assay [3], -0.21%.

As to `CN(C)CCN(C)Cc1ccc(-c2ccc3c(Nc4ccc(F)cc4Cl)ccnc3c2)o1`, the inhibition in assay [1] is 1.3%; in assay [2] it was 0.81%; in assay [3], -0.21%.

In the case of `CCCCCOc1ccc(/N=C2\C=C(O)C(=O)c3ccccc32)cc1`, the inhibition in assay [1] came to 1.82%; in assay [2], 2.9%; in assay [3], 2.17%.

Take `Brc1ccsc1-c1nc(NC2CCN(Cc3ccccc3)CC2)no1`: the inhibition is -0.23% in assay [1], 5.86% in assay [2] and -0.38% in assay [3].

For the molecule `Cc1cc(Nc2ccccc2)nc(NCCOc2ccccc2)n1`, the inhibition in assay [1] came out at 5.53%; in assay [2] it was 8.42%; in assay [3], 2.95%.

Regarding `CCN1CCN(c2cc(C)c3cc(NC(=O)c4ccc(Br)o4)ccc3n2)CC1`, the values for the inhibition in assay [1], in assay [2] and in assay [3] were 6.38%, 6.62% and 8.17%, respectively.

Turning to `COc1cc2nc(-c3ccc(Br)cc3)cc(N)c2cc1OC`, the inhibition was 64.2% in assay [1], 23.6% in assay [2] and 29.1% in assay [3].

With `COc1cc2nc(NCCC(C)C)n3nc(-c4ccccc4)nc3c2cc1OC`, the inhibition in assay [1] was -1.19%; in assay [2], -0.07%; in assay [3] it was -1.51%.

Turning to `CS(=O)(=O)N1CC2(CCN(CCC(NC(=O)/C=C/c3ccccc3)c3ccc(Cl)c(Cl)c3)CC2)c2ccccc21` (stereo unspecified), the results for the inhibition in assay [1], in assay [2] and in assay [3] were 2.11%, 0.3% and 1.25%, respectively.

For `CN1CCN(c2cc(NC(=O)c3ccc(-c4ccc(Cl)cc4)cc3)ccc2Cl)CC1`, the inhibition in assay [1] was -0.77%; in assay [2], -0.81%; in assay [3] it was -1.86%.

Regarding `COc1c(C2CCN(CCCCNC(=O)c3ccc(-c4ccc(Cl)cc4)c(OCCN(C)C)c3)CC2)ccc2c1CCCC2`, the inhibition came out at 9.22% in assay [1], 14.4% in assay [2] and 18.8% in assay [3].

Turning to `COc1ccc(S(=O)(=O)N2CCOCC2)cc1NC(=O)c1cc2ccccc2o1`, the inhibition in assay [1] stood at 2.09%; in assay [2] it was 3.19%; in assay [3], 1.69%.

Regarding `CC(C)CN1CCC(COc2ccc3ncn(-c4cc(O[C@H](C)c5ccccc5C(F)(F)F)c(C(N)=O)s4)c3c2)CC1`, the inhibition in assay [1] is 77.7%; in assay [2], 74.7%; in assay [3], 60.6%.

Take `O=C(Nc1cccc(-c2nn3ccccc3c2-c2ccnc(Nc3cccc(N4CCCC4=O)c3)n2)c1)c1cc(F)ccc1F`: the inhibition in assay [1] was found to be 2.51%; in assay [2], 3.22%; in assay [3], 1.96%.

Regarding `Cc1cc(NCC2CCN(CC3CCCCC3)C2)nc(Nc2ccc(Br)cc2)n1` (stereo unspecified), the inhibition in assay [1] is 8.49%; in assay [2], 7.88%; in assay [3], 3.47%.
